Experimental data reported in PubChem BioAssay AID720517 (National Center for Advancing Translational Sciences (NCATS), 2013).
Records with an inconclusive call do not appear. Entries that show only a call come without a potency. Active and inactive are the calls of the source. Calls follow the shape of the dose curve; as a rule, active = well fitted activation curve with a large enough effect; inconclusive = small, poorly fitted or top-dose-only effect; inactive = flat fitted curve, though single readings scatter.

Test: qHTS for Inhibitors of Cell Surface uPA Generation: FP59 Counterscreen for Cherry-picked Compounds
Conditions: FP59 anthrax toxin cytotoxicity counterscreen, cells; series mostly up to 115 µM

| Compound | Potency |
| --- | --- |
| CCn1c(CNc2ccc(F)cc2)nnc1SCC(=O)Nc1ccccc1OC | inactive |
| COc1cc(NC(=S)NCCc2ccc(S(N)(=O)=O)cc2)c(OC)cc1Cl | inactive |
| Cc1ccc2sc(NNC(=O)c3ccc4c(c3)OCCO4)nc2c1C | inactive |
| O=C(/C=C/c1cccc(F)c1)Nc1cc(S(=O)(=O)N2CCOCC2)ccc1Cl | inactive |
| Cc1ccc(-n2ncc(C(=O)NC3CC3)c2C2CCN(C(=O)OC(C)(C)C)CC2)cc1 | inactive |
| CCC(C)C(NC(=O)c1ccccc1)C(=O)Nc1ccc(S(=O)(=O)Nc2cc(C)nc(C)n2)cc1 (stereo not given) | inactive |
| COc1ccc(CCN=c2c([N+](=O)[O-])nn(-c3cccc(C)c3)n2O)cc1OC | inactive |
| CCOc1cc(S(=O)(=O)NC2CC(C)(C)NC(C)(C)C2)ccc1Cl | inactive |
| COCCNC(=O)COCc1cc(-c2ccc3c(c2)OCO3)on1 | inactive |
| Cc1cc(COc2ccccc2)oc1C(=O)O | inactive |
| O=C(COc1cc2oc(=O)cc(-c3ccccc3)c2cc1Cl)NC(Cc1c[nH]c2ccc(O)cc12)C(=O)O (stereo not given) | inactive |
| CCCc1nc2c(=O)n(C)c(=O)[nH]c2n1CCC | inactive |
| COc1ccc(S(=O)(=O)N2CCN(Cc3ccccc3)CC2)c(C)c1 | inactive |
| OCC[C@@H]1C[C@H](O)[C@@H](O)[C@]2(OCCc3ccccc32)O1 | inactive |
| COc1ccc(CN2CCNC(=O)C2CC(=O)NCC2CCOCC2)cc1C (stereo not given) | inactive |
| C[C@H](CO)N1C[C@H](C)[C@H](CN(C)S(=O)(=O)c2cn(C)cn2)Oc2ccc(NC(=O)Nc3ccc(C(F)(F)F)cc3)cc2CC1=O | inactive |
| CCc1nc(SCC(N)=O)c2c(=O)n(C)c(=O)n(C)c2n1 | inactive |
| O=C(c1ccccn1)C1CCCN(Cc2cn[nH]c2-c2cc3ccccc3o2)C1 (stereo not given) | inactive |
| O=C(CN1C(=O)CSCC1=O)NCc1ccc(F)cc1 | inactive |
| Cn1c(CN2CCCC2)nc2cc(NC(=O)COc3ccccc3)ccc21 | inactive |

| Compound | Potency |
| --- | --- |
| Cn1cc(SCC(=O)Nc2nccs2)c2ccccc21 | inactive |
| Cc1ccc([C@H]2C(C(=O)O)=CC[C@@H](c3cccc(C)c3)N2S(=O)(=O)c2ccc(C)cc2)cc1 | inactive |
| COc1ccc(C2C(C(=O)c3ccc(C)o3)=C(O)C(=O)N2CC2CCCO2)cc1OC (stereo not given) | inactive |
| O=c1[nH]c2ccccc2cc1CN(CC1CCCO1)S(=O)(=O)c1ccccc1 (stereo not given) | inactive |
| CC(C)Cn1cnc2c(N)nc3ccccc3c21 | inactive |
| O=C(CN1CCCC1)Nc1cccc(Cl)c1Cl | inactive |
| Cc1ccc(C(CC(=O)N2CCCC2)c2ccccc2)c(O)c1 (stereo not given) | inactive |
| CCN(CC)CCCn1c2c(c(SCC(=O)Nc3cccc4ccccc34)nc1=O)CCC2 | inactive |
| COc1cccc(CNC(=O)C2CCCN(S(=O)(=O)c3ccc4c(c3)C(C)(C)C(=O)N4C)C2)c1 (stereo not given) | inactive |
| CCCCNC(=O)C1CCN(S(=O)(=O)c2c(C)noc2/C=C\c2ccc(OC)cc2)CC1 | inactive |
| CCn1nc(C)c(CNC(=O)C2CCC(=O)N(CCc3ccc(OC)cc3)C2)c1C (stereo not given) | inactive |
| Cc1ccc(NC(=O)CS(=O)Cc2nc(-c3ccc(C)cc3)oc2C)cc1 (stereo not given) | inactive |
| O=C1C=C(NNC(=O)c2ccncc2)CC(c2ccccc2)C1 (stereo not given) | inactive |
| N#CCC(=O)N/N=C/c1ccc(OCC(=O)Nc2ccc(F)cc2)cc1 | inactive |
| COc1ccccc1C(=O)NCCC(=O)NCC(c1ccc(F)cc1)N1CCOCC1 (stereo not given) | inactive |
| COc1cccc(-n2c(SCC(=O)Nc3cc(C)on3)nc3c([nH]c4ccccc43)c2=O)c1 | inactive |
| CC(C)c1ccc(SCc2noc(C(=O)NCC3CCCO3)c2C(=O)O)cc1 (stereo not given) | inactive |
| CCN(CC)S(=O)(=O)c1ccc(C(=O)Nc2cccc(C)c2)cc1 | inactive |
| O=C(CCCC(=O)N(c1cccc(F)c1)C(C(=O)NC1CCCC1)c1ccc(O)cc1)Nc1ccccn1 (stereo not given) | inactive |
| COc1cc(CN2CCN(S(=O)(=O)c3ccccc3)CC2)cc(OC)c1OC | inactive |
